Results filed as inconclusive are left out. Activity calls are given as the source filed them. The call rests on the fitted dose curve; in most records, active means well fitted cell-killing curve with a large enough effect; inconclusive means small, poorly fitted or top-dose-only effect, or effect the other way; inactive means no such curve, though single readings can be large or run the other way.
Potency means the concentration at half of the fitted maximal effect.

The assay can be described thus: Quantitative High-Throughput drug screen in 47 multiple myeloma cell lines against the NCATS MIPE library collection: MMM1_PLB cell viability assay (AID 1918976). Further: nearly all actives have a fitted effect of over 35% in size. The note with it: MMM1 myeloma cells viability, CellTiter-Glo, 48 h; series mostly up to 45.8 µM. An excerpt:
PI: Beverly A. Mock Ph.D.
Laboratory of Cancer Biology and Genetics,
Center for Cancer Research, National Cancer Institute,
National Institute of Health, Bethesda, Maryland
Drug resistance and disease progression are common in multiple myeloma (MM) patients, underscoring the need for new therapeutic combinations. […] We hypothesized that effective combinations would reduce MYC expression and enhance p16 activity. […] These preclinical data identify potentially useful drug combinations for evaluation in drug-resistant MM and reveal potential mechanisms of combined drug sensitivity.
Described herein is the primary MIPE qHTS used to cherrypick compounds. Validated compounds were then further tested for potential synergistic activiy.
[1] Peat TJ, Gaikwad SM, Dubois W, Gyabaah-Kessie N, Zhang S, Gorjifard S, Phyo Z, Andres M, Hughitt VK, Simpson RM, Miller MA, Girvin AT, Taylor A, Williams D, D'Antonio N, Zhang Y, Rajagopalan A, Flietner E, Wilson K, Zhang X, Shinn P, Klumpp-Thomas C, McKnight C, Itkin Z, Chen L, Kazandijian D, Zhang J, Michalowski AM, Simmons JK, Keats J, Thomas CJ, Mock BA. Drug combinations identified by high-throughput screening promote cell cycle transition and upregulate Smad pathways in myeloma. Cancer Lett. 2023 Aug 1;568:216284. doi: 10.1016/j.canlet.2023.216284. Epub 2023 Jun 24. PMID: 37356470; PMCID: PMC10408729.
SEQUENCE No. (e.g., 1, 2, 3, etc.); […] (e.g., Cells, Incubation, Reagent, etc.); VALUE and DESCRIPTION.
1; Cells; 5 uL; white, solid bottom 1536-well Greiner assay plate.
2; Compounds; 23 nL; Kalypsis pin tool (Wako USA) equipped with a 1536-well pin head to transfer to the assay plates.
3; Incubation; 48 hours; 37C incubation.
4; Reagent;5uL; CellTiter Glo (Promega).
5; Detector; 425V; Luminescence; Viewlux PerkinElmer.
NOTES (numbers refer to Sequence numbers above)
1. The cell-based screening methods employed in this study were like those previously published. Briefly, the corresponding myeloma cell lines were screened in 1,536-well plates with 500 cells, 5-uL per well for inhibition of cell viability (assessed by measuring ATP levels with CellTiterGlo).
2. NCATS MIPE 4.0 library of approved and investigational drugs were added using the Kalypsis pin tool. Wells treated with DMSO only for 100% viability and media only for 0% viability were used as controls.
3. The assay plates were covered and incubated for 48 hours in a 37C, 5% CO2 incubator with controlled humidity.
4. After 48 hours, CellTilter-GloTM luminescent substrate mix (Promega) reagent was added to the assay plate and plates we incubated for 5 min at room temperature.
5. Signal was measured as median relative luminescence units on a ViewLux (PerkinElmer) multiplate reader.
[1] Heske CM, Davis MI, Baumgart JT, Wilson K, Gormally MV, Chen L, Zhang X, Ceribelli M, Duveau DY, Guha R, Ferrer M, Arnaldez FI, Ji J, Tran HL, Zhang Y, Mendoza A, Helman LJ, Thomas CJ. Matrix Screen Identifies Synergistic Combination of PARP Inhibitors and Nicotinamide Phosphoribosyltransferase (NAMPT) Inhibitors in Ewing Sarcoma. Clin Cancer Res. 2017 Dec 1;23(23):7301-7311. doi: 10.1158/1078-0432.CCR-17-1121. Epub 2017 Sep 12. PMID: 28899971; PMCID: PMC6636827.
In general terms: Cellular ATP, detected with luciferase, serves as a proxy for viable cell number.
Turning to `Nc1nc2[nH]cc(CCc3ccc(C(=O)N[C@@H](CCC(=O)O)C(=O)O)cc3)c2c(=O)[nH]1`, the Potency is 2.09 µM (active).
For `NC(=O)C1CCCc2c1[nH]c1ccc(Cl)cc21` (stereo not given) the value was 3.32 µM (active).
As to `CC[C@@H](C)[C@H](NC(=O)[C@H](CC1CCCCC1)NC(=O)c1ccno1)C(=O)N1CCC2(CCc3ccccc32)CC1`, the Potency is 11.8 µM (active).
The figure for `S=C(NCc1ccc2c(c1)OCO2)N1CCN(c2ncnc3c2oc2ccccc23)CC1` is 1.21 µM (active); for `CC1(C)Cc2c(-c3ccccc3)c(-c3ccc(Cl)cc3)c(CC(=O)O)n2C1` it is 20.9 µM (active).
With `CC(C)(Sc1ccc(CCN(CCCCC2CCCCC2)C(=O)NC2CCCCC2)cc1)C(=O)O`, the Potency is 18.7 µM (active).
For `CCCn1c(=O)c2[nH]c(C34CC5CC3C[C@@H](C5)C4)nc2n(CCC)c1=O` the value was 18.7 µM (active); for `Nc1nc2ccc(OC(F)(F)F)cc2s1`, 23.5 µM (active).
For `Cc1ccc(NC(=O)c2cccc(C(C)(C)C#N)c2)cc1Nc1ccc2ncn(C)c(=O)c2c1` the value was 16.6 µM (active); for `O=C(Nc1cccnc1)N1CCC(Cc2cccc(Oc3ccc(C(F)(F)F)cn3)c2)CC1`, 10.5 µM (active).
For `Cc1cc([C@@H](C)Nc2ccccc2C(=O)O)c2nc(N3CCOCC3)cc(=O)n2c1`, the Potency is 19.1 µM (active).
The figure for `N#CC[C@H](C1CCCC1)n1cc(-c2ncnc3[nH]ccc23)cn1` is 16.6 µM (active); for `Cc1cc2c(C(C)C)c(O)c(O)c(C=O)c2c(O)c1-c1c(C)cc2c(C(C)C)c(O)c(O)c(C=O)c2c1O` it is 18.7 µM (active).
Regarding `Cc1c(CN2CCN(C(=O)C(C)C)CC2)sc2c(N3CCOCC3)nc(-c3cnc(N)nc3)nc12`, the Potency was 0.0526 µM (active).
The figure for `CCCCCCCc1ccc(CCc2cccc(O)c2C(=O)O)cc1` is 14.8 µM (active); for `Cc1cc(-c2ccc(CC(=O)Nc3ccc(-c4cccnc4)cc3)cc2)ccn1` it is 20.9 µM (active); for `COc1ccccc1[C@H](c1cccc2ccccc12)[C@@](C)(C#N)C(=O)N1CCC(c2cccc(C(F)(F)F)c2)CC1` it is 11.8 µM (active).
For `Oc1cccc(-c2nc(N3CCOCC3)c3oc4ncccc4c3n2)c1` the value was 0.0679 µM (active).
For `CCC(C)n1ncn(-c2ccc(N3CCN(c4ccc(OC[C@H]5CO[C@](Cn6cncn6)(c6ccc(Cl)cc6Cl)O5)cc4)CC3)cc2)c1=O` (stereo not given in full) the value was 2.96 µM (active); for `CC1(C)SCCN(S(=O)(=O)c2ccc(OCC#CCO)cc2)[C@@H]1C(=O)NO`, 1.87 µM (active); for `CC(C)(C)OC(=O)CN(Cc1ccc(Cl)cc1)Cc1ccc([N+](=O)[O-])s1`, 20.9 µM (active).
Consider `Nc1ncnc2nc(-c3ccc(N4CCOCC4)nc3)cc(-c3cccc(Br)c3)c12`, for which the Potency is 11.8 µM (active).
The figure for `NCCCC(N)(C(=O)O)C(F)F` (stereo not given) is 0.526 µM (active).
On to `C#Cc1cccc(Nc2ncnc3cc(OCCOC)c(OCCOC)cc23)c1`, for which the Potency was 0.59 µM (active).
The figure for `O=c1ncn2nc(Sc3ccc(F)cc3F)ccc2c1-c1c(Cl)cccc1Cl` is 20.9 µM (active); for `Clc1ccc(Nc2nnc(Cc3ccncc3)c3ccccc23)cc1` it is 18.7 µM (active).
The figure for `COc1ccc(-c2c(-c3ccc(O)cc3O)n[nH]c2C)cc1` is 42.9 µM (active); for `COc1ccc(COc2cc3oc(=O)c4cc(C(C)O)ccc4c3cc2OC)cc1` (stereo not given) it is 18.7 µM (active); for `CN(C)C(=O)c1ccc(S(=O)(=O)c2ccc(NC(=O)[C@@](C)(O)C(F)(F)F)c(Cl)c2)cc1` it is 8.33 µM (active).
For `O=C(Nc1ccc(F)c(C(F)(F)F)c1)Nc1nnc(-c2ccncc2)s1` the value was 5.26 µM (active); for `CN(C)c1ccc(C2Nc3ccc4ccccc4c3C3=C2C(=O)CC(C)(C)C3)cc1Br` (stereo not given), 14.8 µM (active).
For `C[C@@H]1CN(Cc2ccc(F)cc2)[C@@H](C)CN1C(=O)c1cc2c(C(=O)C(=O)N(C)C)cn(C)c2cc1Cl`, the Potency was 23.5 µM (active).
As for `COc1ccc(-c2ccc3c(N4CCOC[C@H]4C)nc(N4CCOC[C@H]4C)nc3n2)cc1CO`, the Potency is 0.0105 µM (active).
The figure for `CCc1cncnc1N1CCN(Cc2nc3ccc(C(F)(F)F)cc3[nH]2)CC1` is 16.6 µM (active).
`CC[C@H](Nc1ncnc2nc[nH]c12)c1nc2cccc(F)c2c(=O)n1-c1ccccc1`: the Potency is 18.7 µM (active).
For `CNC(=O)c1ccc(C)c(-n2c(C)cc(OCc3ccc(F)cc3F)c(Br)c2=O)c1` the value was 18.7 µM (active); for `COc1cc2nccc(Oc3ccc(NC(=O)NC4CC4)c(Cl)c3)c2cc1C(N)=O`, 2.35 µM (active).
The figure for `Cc1cc2c(F)c(Oc3ncnn4cc(OC[C@@H](C)O)c(C)c34)ccc2[nH]1` is 2.09 µM (active).
For `CCC(=O)N[C@H]1CC[C@H](C(=O)N(C)c2ccc(-c3nc4ccccc4o3)cc2)C1` the value was 14.8 µM (active); for `Cc1cc(SCc2sc(-c3ccc(C(F)(F)F)cc3)nc2C)ccc1OCC(=O)O`, 5.26 µM (active).

The values are drawn from PubChem BioAssay (NCATS).
